Assay results published in PubChem BioAssay (NCATS).
“And” between values parts separate entries of the source, which are not always exact repeats. Identical values can stand only once. Results filed as inconclusive are left out. Where a call stands in place of a potency, no number is given. Unmarked numbers belong to inactive results. The source made the active and inactive calls. Unless noted, the call rests on the fitted dose curve; in most records, active means well fitted curve in the direction sought with a large enough effect; inconclusive means small, poorly fitted or top-dose-only effect, or another doubt; inactive means no such curve, though single readings can be large; an effect the other way counts as inactive or inconclusive.

Legend:
[1] = target: Calcium and integrin-binding protein 1 (Homo sapiens) (UniProt Q99828); experiment: Primary qHTS for Identification of Calcium Integrin Binding Protein 1 (CIB1) Competitor (AID 1508620);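 further: GST tagged CIB1 binding a fluorescein labelled alphaIIb integrin peptide tracer; top concentration of the series differs between compounds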
Sequence of Calcium and integrin-binding protein 1 (Homo sapiens) (Q99828 whole entry, looked up): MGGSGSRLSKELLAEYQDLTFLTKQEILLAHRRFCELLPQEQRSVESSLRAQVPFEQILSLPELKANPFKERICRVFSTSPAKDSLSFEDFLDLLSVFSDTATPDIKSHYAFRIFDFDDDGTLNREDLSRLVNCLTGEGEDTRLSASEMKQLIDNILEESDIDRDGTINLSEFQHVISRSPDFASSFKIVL
In short: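 Fluorescence polarization competition: GST-tagged CIB1 (1 uM final) preincubated with compound 15 min at room temperature, then FITC-labelled alphaIIb peptide (100 nM final) added. After 15 min at room temperature, polarization read at Ex 480/Em 540.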

[2] = target: Cytochrome P450 2D6 (Homo sapiens) (UniProt P10635); experiment: Cytochrome P450 family 2 subfamily D member 6 (CYP2D6) small molecule antagonists: luciferase biochemical (cell-free) qHTS assay (AID 1645840; active means well fitted curve in the direction sought with a large enough effect in the repeat runs; an effect the other way counts as inactive or inconclusive; further: nearly all actives have a fitted effect of over 55% in size; further: potency means the concentration at half of the fitted maximal effect)
Sequence of Cytochrome P450 2D6 (Homo sapiens) (P10635 whole entry, looked up): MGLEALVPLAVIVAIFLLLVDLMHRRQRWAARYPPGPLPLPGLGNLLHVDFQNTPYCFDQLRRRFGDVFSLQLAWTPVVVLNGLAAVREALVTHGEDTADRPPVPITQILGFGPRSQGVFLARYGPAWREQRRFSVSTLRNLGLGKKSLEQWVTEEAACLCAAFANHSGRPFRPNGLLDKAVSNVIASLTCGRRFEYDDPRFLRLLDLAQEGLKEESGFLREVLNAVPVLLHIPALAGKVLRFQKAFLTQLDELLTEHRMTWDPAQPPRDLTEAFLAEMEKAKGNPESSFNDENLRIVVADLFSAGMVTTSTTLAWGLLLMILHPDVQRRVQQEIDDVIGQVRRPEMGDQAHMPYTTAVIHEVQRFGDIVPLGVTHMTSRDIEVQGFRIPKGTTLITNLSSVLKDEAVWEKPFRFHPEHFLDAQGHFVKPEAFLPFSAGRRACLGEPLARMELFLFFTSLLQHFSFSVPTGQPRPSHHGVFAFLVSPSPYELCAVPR
In short: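 P450-Glo CYP2D6 system: proluciferin substrate converted by enzyme to luciferin, read by luminescence proportional to activity. Enzyme-substrate mix with compound 10 min at room temperature, then NADPH regeneration 1 h before detection reagent.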

[3] = target: Cytochrome P450 2C9 (Homo sapiens) (UniProt P11712); experiment: Cytochrome P450 family 2 subfamily C member 9 (CYP2C9) small molecule antagonists: luciferase biochemical (cell-free) qHTS assay (AID 1645842; active means well fitted curve in the direction sought with a large enough effect in the repeat runs; an effect the other way counts as inactive or inconclusive; further: nearly all actives have a fitted effect of over 55% in size; further: potency means the concentration at half of the fitted maximal effect)
Sequence of Cytochrome P450 2C9 (Homo sapiens) (P11712 whole entry, looked up): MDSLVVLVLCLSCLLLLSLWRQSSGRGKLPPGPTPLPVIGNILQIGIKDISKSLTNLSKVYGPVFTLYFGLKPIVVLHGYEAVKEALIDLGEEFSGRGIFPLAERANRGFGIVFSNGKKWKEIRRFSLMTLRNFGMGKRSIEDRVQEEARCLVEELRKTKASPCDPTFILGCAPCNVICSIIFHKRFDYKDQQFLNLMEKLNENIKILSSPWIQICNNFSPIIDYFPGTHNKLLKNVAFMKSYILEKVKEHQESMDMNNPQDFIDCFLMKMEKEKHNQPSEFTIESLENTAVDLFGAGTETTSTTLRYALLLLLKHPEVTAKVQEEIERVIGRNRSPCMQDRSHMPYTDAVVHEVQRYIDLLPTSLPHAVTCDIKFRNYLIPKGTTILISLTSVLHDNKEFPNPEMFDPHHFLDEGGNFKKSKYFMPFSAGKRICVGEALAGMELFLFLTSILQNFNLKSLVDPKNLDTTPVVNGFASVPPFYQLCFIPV
In short: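 P450-Glo CYP2C9 system: proluciferin substrate with enzyme in mix containing 0.4% BSA, 10 min at room temperature, then NADPH regeneration solution added and incubated 1 h at 37C. Detection reagent stopped reaction; luminescence read after 20 min as RLU.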

[4] = Primary qHTS for inhibitors of nuclear receptor binding SET domain protein 2 (NSD2) in an isogenic RCH-ACV NSD2 p.E1099K mutant (9B) (AID 1645876); further: nearly all actives have a fitted effect of over 70% in size; further: potency means the concentration at half of the fitted maximal effect
[5] = Confirmatory qHTS to identify inhibitors of SARS-CoV-2 cell entry (AID 1645844; calls by dose curve; further: potency means the concentration at half of the fitted maximal effect; nearly all actives have a fitted effect of over 45% in size); details: SARS-CoV-2 pseudotyped particle cell entry, luciferase
In short: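 HEK293-ACE2, overnight seeding; cpd 1 h, 37C/5% CO2; + SARS-CoV-2-S MLV PP (Wuhan-Hu-1, ΔC19); 48 h; Bright-Glo luminescence. Data normalised to S PP and bald PP wells.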

[6] = VSVG counterscreen qHTS to identify inhibitors of SARS-CoV-2 cell entry (AID 1645847; calls by dose curve; further: potency means the concentration at half of the fitted maximal effect; nearly all actives have a fitted effect of over 65% in size); details: VSV-G pseudotyped particle entry, luciferase
In short: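 Luminescence from a luciferase reporter, normalised to bald particle and VSV-G pseudotyped particle wells, is the read-out. Cells are HEK293 expressing human ACE2, exposed to compound 1 h before a 48 h particle infection at 37 °C.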

[7] = A High-Content qHTS Against Drug Library for the Identification of Small Molecules that Inhibit DYT1 Early Onset Primary Dystonia-Associated Cell Pathology (AID 1645839; calls by dose curve; further: series mostly up to about 46 µM)
In short: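 Cells were seeded and left for 24 h, then dosed with compound alongside tetracycline induction of mutant EGFP-TorsinA. They were incubated for 48 h, fixed in 4% paraformaldehyde, permeabilized and imaged for mislocalization (%pathology) and cell count.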

## Cn1ncnc1COc1nn2c(-c3c(F)cccc3F)nnc2cc1C1CCC1
[1]
  Potency: inactive
[2]
  Potency: inactive
[3]
  Potency: 6.74 µM (active)
[4]
  Potency: inactive

## OCCCCC#Cc1cncc(OC[C@@H]2CCN2)c1
[1]
  Potency: inactive
[2]
  Potency: inactive
[3]
  Potency: inactive
[4]
  Potency: inactive

## Cc1cc(C(=O)CN2CCCC2)c(C)n1-c1ccc(F)cc1
[1]
  Potency: inactive
[2]
  Potency: 0.952 µM (active)
[3]
  Potency: inactive
[4]
  Potency: inactive

## CCOc1ccccc1-n1c(C(C)N2CCN(C(=O)COc3ccc(Cl)cc3)CC2)nc2ccccc2c1=O (configuration not stated)
[1]
  Potency: inactive
[2]
  Potency: inactive
[3]
  Potency: 13.5 µM (active)
[5]
  Potency: 0.0192 µM (active)
[6]
  Potency: 19.2 µM (active)
[4]
  Potency: 916 nM (active) and 662 nM (active)

## Cc1c(Cl)cccc1S(=O)(=O)Nc1nc(CC(=O)N2CCN(C)CC2)cs1
[1]
  Potency: inactive
[2]
  Potency: inactive
[3]
  Potency: 21.3 µM (active)
[4]
  Potency: inactive

## CN(C(=O)Cc1ccccc1)C(CN1CCCC1)c1ccccc1 (configuration not stated)
[1]
  Potency: inactive
[2]
  Potency: 0.0849 µM (active)
[4]
  Potency: inactive

## CN1C(=O)N(c2ccc(C#N)c(C(F)(F)F)c2)C(=O)[C@]1(CO)c1ccccc1
[1]
  Potency: inactive
[4]
  Potency: inactive

## C=CC(C)(C)c1[nH]c2cccc3c2c1C[C@@H]1[C@@H]3[C@@H](OC(C)=O)[C@H](C)CN1C
[1]
  Potency: inactive
[4]
  Potency: inactive

## CCc1[nH]c2ccc(OC)cc2c1CCN(C)C
[1]
  Potency: inactive
[2]
  Potency: 1.9 µM (active)
[3]
  Potency: inactive
[4]
  Potency: inactive

## CCCSP(=O)(OCC)SCCC
[1]
  Potency: inactive
[7]
  Potency: inactive
[2]
  Potency: 58.4 µM (active)

## COC1CC(O[C@H]2CC[C@@]3(C)C(=CCC4C3C(O)[C@@H](O)[C@]3(C)[C@@H](C(C)=O)CC[C@]43O)C2)OC(C)C1OC1CC(OC)C(OC2OC(C)C(O)C(O)C2O)C(C)O1 (some centres not stated)
[1]
  Potency: inactive
[4]
  activity change, negative = viability loss: -2.91% [at 9.23 µM]

## Cc1cn(C[C@H](N)C(=O)O)c(=O)n(Cc2cc(-c3ccccc3)sc2C(=O)O)c1=O
[1]
  Potency: inactive
[2]
  Potency: inactive
[3]
  Potency: inactive
[4]
  Potency: inactive

## COC(=O)C1(C)CCC(=O)C2(C)c3c(O)cc(C(C)C)cc3C(O)C(OC(C)=O)C12 (configuration not stated)
[1]
  Potency: inactive
[4]
  Potency: inactive

## CCN1C[C@]2(COC)[C@H](O)C[C@H](OC)[C@]34[C@@H]5C[C@]6(O)[C@H](OC(=O)c7ccccc7)[C@@H]5[C@@](O)([C@H]([C@H](OC)[C@H]23)[C@@H]14)[C@@H](O)[C@@H]6OC
[1]
  Potency: inactive
[4]
  Potency: inactive

## CCN1C[C@]2(OC(=O)c3ccccc3NC(C)=O)CC[C@H](OC)[C@@]34[C@@H]2C[C@@H]([C@@H]13)[C@@]1(O)C[C@H](OC)[C@H]2C[C@@H]4[C@]1(O)[C@H]2OC
[1]
  Potency: inactive
[4]
  Potency: inactive

## C=C[C@H]1[C@H](O[C@@H]2O[C@H](CO)[C@@H](O)[C@H](O)[C@H]2O)OC=C2C(=O)OCC[C@H]21
[1]
  Potency: inactive
[4]
  Potency: inactive

## COCC1OC(=O)c2coc3c2C1(C)C1=C(C3=O)C2CCC(=O)C2(C)CC1O (configuration not stated)
[1]
  Potency: inactive
[4]
  Potency: inactive

## CN1C(=O)c2ccccc2NC(=O)[C@]12O[C@@H]2c1ccccc1
[1]
  Potency: inactive
[4]
  Potency: inactive

## COc1c(C(C)C)cc2c(c1O)[C@@]1(C(=O)O)CCCC(C)(C)C1CC2 (some centres not stated)
[1]
  Potency: inactive
[4]
  Potency: inactive

## C[C@@]12C[C@@H](c3ccoc3)OC(=O)C1CC[C@]1(C)[C@H]2[C@H]2C=C[C@]1(O)C(=O)O2 (some centres not stated)
[1]
  Potency: inactive
[4]
  Potency: inactive

## CN1C(=O)c2ccccc2NC(=O)C1Cc1ccccc1 (configuration not stated)
[1]
  Potency: inactive
[4]
  Potency: inactive

## COC1=CC(=O)O[C@@H](CCc2ccccc2)C1
[1]
  Potency: inactive
[4]
  Potency: inactive

## C1=C2CCCN[C@H]2[C@@H]2C[C@H]1[C@H]1CCCCN1C2
[1]
  Potency: inactive
[4]
  Potency: inactive

## COC(=O)C1(C)CCC(O)C2(C)c3c(O)cc(C(C)C)cc3C(O)C(OC(C)=O)C12 (configuration not stated)
[1]
  Potency: inactive
[4]
  Potency: inactive

## C/C=C(\C)C(=O)OC1CC2C(C)(C)OC(=O)CC(OC(C)=O)C2(C)C2CC(OC(=O)C(C)C)C3(C)C(c4ccoc4)CC4OC43C12C (configuration not stated)
[1]
  Potency: inactive
[4]
  Potency: inactive

## C=C(CO)C(=O)O[C@H]1C/C(C)=C/CC/C(CO)=C/[C@H]2OC(=O)C(=C)[C@H]12
[1]
  Potency: inactive
[4]
  Potency: inactive

## COC1CC(OC2CCC3(C=O)C(CCC4C3CCC3(C)C(C5=CC(=O)OC5)CCC43O)C2)OC(C)C1OC1OC(CO)C(O)C(O)C1O (configuration not stated)
[1]
  Potency: inactive
[4]
  Potency: 85.8 nM (active)

## CC[C@H]1CN2CC[C@H]1C[C@H]2[C@H](O)c1ccnc2ccc(OC)cc12
[1]
  Potency: inactive
[4]
  Potency: inactive

## CCN1CC2(COC)C3[C@@H](OC)C4C1C3(C1C[C@]3(O)[C@H](OC(=O)c5ccccc5)C1[C@]4(OC(C)=O)[C@@H](O)[C@@H]3OC)[C@H](OC)C[C@H]2O (some centres not stated)
[1]
  Potency: inactive
[4]
  Potency: inactive

## CC(C)=C1CC[C@]23CO[C@H](C2)[C@@](O)(C(=O)O)CCC13 (some centres not stated)
[1]
  Potency: inactive
[4]
  Potency: inactive

## CN1CCCC1CCOC(c1cc2nccc(C(=O)O)c2[nH]1)c1ccccc1Cl (configuration not stated)
[1]
  Potency: inactive
[4]
  Potency: inactive

## COC(=O)[C@@]12C(=O)C(C)C(=O)[C@]1(C)C(C)=C[C@H]1[C@]3(C=O)CC[C@H](OC(C)=O)C(C)(C)[C@H]3CC[C@@]12C (some centres not stated)
[1]
  Potency: inactive
[4]
  Potency: inactive
